The list is not random: actives were taken first. Their share in the collection is about 1.3%.
Efflux pump inh: blocks antifungal efflux pumps in multiplex yeast assay. hit rate 0.44% among 330,000. AID 485275. S. cerevisiae Candida pump triplex, Nile Red efflux. inhibition, % at 10 µM;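 active = plate passing quality check with inhibition over a set limit, or well fluorescence over plate mean plus 4 SD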;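 note: Nile Red retained in pooled yeast measured as flow cytometry median fluorescence; higher means more Nile Red kept so more efflux inhibition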
MEP2-GFP yeast: modulators of TOR pathway MEP2-GFP in S. cerevisiae; GFP response vs DMSO, % at 10 µM; S. cerevisiae MEP2-GFP strain, flow cytometry GFP, 3 h; 100% = DMSO control level; hit rate 0.51% among 330,000;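 active = GFP response versus DMSO above a set limit, roughly screen mean plus 3 SD, cut at about 180% in these data; inconclusive = fewer than 70 cells counted for a yeast strain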;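 note: median GFP fluorescence of the barcode-gated MEP2-GFP cells per well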
CIT2 TOR yeast: alters CIT2-GFP fluorescence in TOR pathway yeast screen; S. cerevisiae CIT2-GFP strain, flow cytometry, 3 h; 100 means same as DMSO wells; GFP response vs DMSO, % at 10 µM; hit rate 0.065% among 320,000; AID 2029;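 active = GFP response relative to DMSO above a set limit, near the screen mean plus 3 SD, cut at about 150% in these data; inconclusive = Fewer than 70 cells measured for a yeast strain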;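 note: ratio of well median GFP fluorescence to mean of DMSO wells on the plate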
RPL19A-GFP yeast: yeast TOR pathway RPL19A-GFP modulation; S. cerevisiae RPL19A-GFP strain, flow cytometry, 3 h; stronger effect = lower value; percent response vs DMSO, % at 10 µM; hit rate 0.3% among 330,000; AID 2025;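 active = percent response vs DMSO below 50%; inconclusive = fewer than 70 events counted for the yeast strain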;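 note: median channel GFP fluorescence of the barcoded RPL19A-GFP strain; lower means less RPL19A-GFP as with rapamycin TOR inhibition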
AGP1-GFP MLPCN: modulators of TOR pathway AGP1-GFP in S. cerevisiae; S. cerevisiae AGP1-GFP multiplex flow cytometry, 3 h; GFP as percent of DMSO wells; GFP response vs DMSO, % at 10 µM; hit rate 0.02% among 320,000;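 active = GFP response relative to DMSO above a set limit, near screen average plus 3 SD, cut at about 150% in these data; inconclusive = fewer than 70 cells counted for the yeast strain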;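 note: median GFP channel fluorescence of the gated AGP1 strain per well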
LAP4 TOR yeast: modulators of TOR pathway LAP4-GFP in S. cerevisiae; hit rate 0.34% among 320,000; GFP response vs DMSO, % at 10 µM; S. cerevisiae LAP4-GFP multiplex, flow cytometry GFP, 3 h; median GFP as percent of DMSO wells;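 active = GFP response vs DMSO above a set limit, about the screen mean plus 3 SD, cut at about 150% in these data; inconclusive = under 70 cell events counted for the yeast strain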
Hits are given with their value; . = inactive; ? = inconclusive; / = no result shown; [ ] = dose if it differs, or a comment.

SMILES | Efflux pump inh | MEP2-GFP yeast | CIT2 TOR yeast | RPL19A-GFP yeast | AGP1-GFP MLPCN | LAP4 TOR yeast
CC1(C)C2CCC(C2)C1(C)NC(=O)CN1CCOCC1 (stereo not given) | . | 308[may fluoresce violet] | ? | 42[may fluoresce violet] | ? | .
Cc1c(Cl)cccc1N(CC(=O)NC(C)c1ccccc1)S(C)(=O)=O (stereo not given) | . | . | . | . | . | .
CCOC(=O)Cn1c2c(c(=N)c3ccccc31)CCC2 | . | 229.4[may fluoresce violet] | ? | . | / | .
Nc1ccc2c(c1)C(=O)C(=O)c1ccccc1-2 | . | . | . | . | . | 189.4
COc1ccc(-c2[nH]ncc2N=Nc2ccccc2)cc1 | . | . | . | . | . | 151
CCc1ccc(-c2nc(CSCC(=O)N3CCN(c4ccccn4)CC3)c(C)o2)cc1 | . | 177[may fluoresce violet] | ? | 45[may fluoresce violet] | . | .
CCN(CC)C(=O)Cn1c(=O)n(CCCC(=O)NCc2ccc3c(c2)OCO3)c(=O)c2sccc21 | . | . | . | . | . | .
COc1ccccc1-c1nnc(NC(=O)c2ccc(S(=O)(=O)N3CCCC3)cc2)o1 | . | . | . | . | . | 169
Cc1ccc(C(=O)OCC(=O)Nc2ccc3c(c2)OCO3)o1 | . | 490.6[may fluoresce violet] | ? | . | . | .
COc1ccc(NS(=O)(=O)c2cccc3ccccc23)cc1 | . | . | . | . | . | 183.5
Cc1c(CC(C)C)nc(N)c(C#N)c1-c1ccccc1 | . | 350 | . | . | . | .
OC(COc1ccccc1CNCc1cccnc1)CN1CCc2ccccc2C1 (stereo not given) | . | 588[may fluoresce violet] | ? | . | . | .
CC(=O)c1cnn(-c2c(Cl)cc(Cl)cc2Cl)c1C | . | . | . | . | . | .
COc1ccnc(Oc2ccc(Cl)cc2)c1C#N | . | . | . | . | . | .
COc1ccc(C2C(C(=O)NCc3ccccc3)=C(C)Nc3ncnn32)cc1OC (stereo not given) | . | 199.8[may fluoresce violet] | ? | . | ? | .
O=C(C1=C(O)C(=O)N(CC2CCCO2)C1c1ccc(Cl)cc1)c1ccco1 (stereo not given) | . | 276[may fluoresce violet] | ? | . | . | .
Nc1ccc2oc(=O)c3ccccc3c2c1 | . | 231[may fluoresce violet] | ? | 34[may fluoresce violet] | ? | .
Cc1ccc(Cn2nnc3c(=O)[nH]c(C4CCN(S(=O)(=O)c5ccc(S(=O)(=O)NC6CC6)cc5)CC4)nc32)cc1 | . | . | . | . | . | .
Cc1ccsc1C(=O)N(Cc1nnc(-c2ccccc2Cl)o1)C1CC1 | . | . | . | . | . | 164.4
COc1ccc(C(=O)O)cc1S(=O)(=O)NCCc1ccccn1 | . | . | . | . | . | .
Cn1c(CBr)c(C(=O)c2ccc([N+](=O)[O-])cc2)c(=O)n(C)c1=O | . | 444.2[may fluoresce violet] | ? | . | ? | .
CCN(CC)C(=O)c1ccc(Cn2cc([N+](=O)[O-])cn2)o1 | . | . | . | . | . | .
Cc1cccc(CNC(=O)CCn2ccc3cc(S(=O)(=O)N4CCCC4)ccc32)c1 | . | . | ? | 17.5[may fluoresce violet] | ? | .
CCOC(=O)C1CCN(C(=O)COC(=O)c2oc3ccccc3c2C)CC1 | . | . | . | . | . | .
CCc1cc(C(=O)Cc2ccccn2)c(O)cc1O | . | 270[may fluoresce violet] | ? | . | . | .
SMILES | Efflux pump inh | MEP2-GFP yeast | CIT2 TOR yeast | RPL19A-GFP yeast | AGP1-GFP MLPCN | LAP4 TOR yeast
NC(=O)[C@@H]1CCCN1C(=O)c1ccc2nc(Cc3ccccc3F)oc2c1 | . | . | . | . | . | .
CCN(CC(O)Cn1c2ccccc2c2ccccc21)S(=O)(=O)c1ccc(F)cc1 (stereo not given) | . | . | . | . | . | 153
CCNc1c([N+](=O)[O-])c(=O)n(CC)c2ccccc12 | . | . | . | . | . | .
CSc1ccc(Cl)c(C(=O)N2CCN(c3ncccn3)CC2)c1 | . | . | . | . | . | .
COc1ccc(OCc2nc3ccc(S(=O)(=O)Nc4ccccc4Cl)cc3[nH]2)cc1 | . | 180.9[may fluoresce violet] | ? | 26.8[may fluoresce violet] | ? | .
COc1cccc2[nH]c(=O)c(-c3ccccc3)cc12 | . | . | . | . | . | .
CC(C)Cn1c(-c2csc(C(C)C)c2)n[nH]c1=S | . | . | . | . | . | .
CCOc1ccc2noc3c2c1C(=O)c1ccccc1-3 | . | . | . | . | . | 246.9
CC1(C)C2CCC1(CS(=O)(=O)N1CCC(C(N)=O)CC1)C(=O)C2 (stereo not given) | . | . | . | . | . | .
O=C1OCCC1Sc1nnc(-c2ccco2)o1 (stereo not given) | . | . | . | . | . | .
OC(COc1ccc(CNCc2cccnc2)cc1)CN1CCc2ccccc2C1 (stereo not given) | . | . | . | . | . | .
